This note sets out measurements from PMC12864922, “TDP-43 directly inhibits mRNA accumulation in neurites through modulation of mRNA stability”.

B1: ENSMUSG00000090935.743|Synj2bp (ssRNA)
RNA: GGGAGUUCUACAGUCCGACGAUCGCUUCGAUAUCCGCAUGCUAAAUACUCCUGGGUAAAAUUUGUAUUAGAAUGGAAAAAAAAAUGAGGGUCAGAAAGGUGAGCUAACUUCAAGUUAGAUACUCCCCUCUAUUUUGGUCUCAAAUUUGUUUUAGUGUGUCCACAACAUGAAAACAUACAAAAACUAUAUUUUAAAAAUCAGUUUACUUUCAUCUUUUCUCUUUAGGCUUUCAAUAAAGACCAGAAGGACUGAUAGACAGCUAGAGAGGAUCGUGUAGGCAUCCAGAUUAGAAUGGAAGAAUCCCUCUUGCGGUCGCACUAGUGUGGAAUUCUCGGGUGUCAAGG
B2: ENSMUSG00000022095.31|Fam160b2|161:165 (ssRNA)
RNA: GGGAGUUCUACAGUCCGACGAUCGCUUCGAUAUCCGCAUGCUACUCUGUCCUCCAUGCCGGGGACUUCAGCUGCAGGACACCUCACCUGUUGACCCCACGAGCUGAGGUUUCAAGGAGGUGCUGGCUCCUAAGGCAGUGGUAUUCUUGGAGCCUUUUAGAGGAGCUAGAGGAUGGCCAGUGAGCGCCUAGAUGCUGCCCUGCAACACAUGCGUGACUAUCUCUGCUAUAUUGUGACCAGGGCCACAACAUGAGACAACUCCAGGGGCCAGGGAGAUGAACUGCUGUCUUUGAGGCUGGCUAAACUCUUGCGGUCGCACUAGUGUGGAAUUCUCGGGUGUCAAGG
B3: ENSMUSG00000042529.39|Kcnj12 (ssRNA)
RNA: GGGAGUUCUACAGUCCGACGAUCGCUUCGAUAUCCGCAUGCUAGUUUUUUCGCAGUAGCUUGGGAAAGUUGGCGGGAGCGUGGAUGGCCAAAAUGACUGGCUCACGGCCUCGGAGGCUGAUGUAUACCCAUGGGCAAGGAGGUGACUUCUUGGGGUAGGGUUGCUCAGGAGUUAGGGACUCUGCUGGAGGCCUUAGGUGCAGGUCCCAGCCCCGGUGGGAGGAGGCUGUGUAUGUACACUUCAUUGGUUUUUAACUUGGGCAAGACUGUUUACAAACAAAAACAAACAAACAAACAAUCAAAACUCUUGCGGUCGCACUAGUGUGGAAUUCUCGGGUGUCAAGG
B4: ENSMUSG00000061578.1490|Ksr2 (ssRNA)
RNA: GGGAGUUCUACAGUCCGACGAUCGCUUCGAUAUCCGCAUGCUAGGUAGAAGGGUGAGUGGGUGGAUGAAUGGAUGGAUAGGUUGGUAGGUUAAUGUAUUCGUGGAUGGGUGAAUGGAUGGAUGGAUAGAUAGAUGGGAAGGUGGAUGGACAGAUGGAUGGAUGGAUAGAUAGAUGGACAGGUGGUUGGUGGAUAAAUGAGUGAAUGAUUAUGUUGAUAGAUAUGUGGGUAGGCUGAAUGGGUGAAUGGAUAGAUCGAUGACUGGAUGGAGGGUGGGUGACUGUAUAGGCAGGUGGGUAGGUAGCUCUUGCGGUCGCACUAGUGUGGAAUUCUCGGGUGUCAAGG
B5: ENSMUSG00000061578.1492|Ksr2 (ssRNA)
RNA: GGGAGUUCUACAGUCCGACGAUCGCUUCGAUAUCCGCAUGCUAAGUGGGUGGAUGAAUGGAUGGAUAGGUUGGUAGGUUAAUGUAUUCGUGGAUGGGUGAAUGGAUGGAUGGAUAGAUAGAUGGGAAGGUGGAUGGACAGAUGGAUGGAUGGAUAGAUAGAUGGACAGGUGGUUGGUGGAUAAAUGAGUGAAUGAUUAUGUUGAUAGAUAUGUGGGUAGGCUGAAUGGGUGAAUGGAUAGAUCGAUGACUGGAUGGAGGGUGGGUGACUGUAUAGGCAGGUGGGUAGGUAGCUGGAUGGGUGGCUCUUGCGGUCGCACUAGUGUGGAAUUCUCGGGUGUCAAGG
B6: ENSMUSG00000061578.1489|Ksr2 (ssRNA)
RNA: GGGAGUUCUACAGUCCGACGAUCGCUUCGAUAUCCGCAUGCUAUAUGUGGGUAGAAGGGUGAGUGGGUGGAUGAAUGGAUGGAUAGGUUGGUAGGUUAAUGUAUUCGUGGAUGGGUGAAUGGAUGGAUGGAUAGAUAGAUGGGAAGGUGGAUGGACAGAUGGAUGGAUGGAUAGAUAGAUGGACAGGUGGUUGGUGGAUAAAUGAGUGAAUGAUUAUGUUGAUAGAUAUGUGGGUAGGCUGAAUGGGUGAAUGGAUAGAUCGAUGACUGGAUGGAGGGUGGGUGACUGUAUAGGCAGGUGGGUCUCUUGCGGUCGCACUAGUGUGGAAUUCUCGGGUGUCAAGG
B7: ENSMUSG00000061578.1488|Ksr2 (ssRNA)
RNA: GGGAGUUCUACAGUCCGACGAUCGCUUCGAUAUCCGCAUGCUAAAUGAAUAUGUGGGUAGAAGGGUGAGUGGGUGGAUGAAUGGAUGGAUAGGUUGGUAGGUUAAUGUAUUCGUGGAUGGGUGAAUGGAUGGAUGGAUAGAUAGAUGGGAAGGUGGAUGGACAGAUGGAUGGAUGGAUAGAUAGAUGGACAGGUGGUUGGUGGAUAAAUGAGUGAAUGAUUAUGUUGAUAGAUAUGUGGGUAGGCUGAAUGGGUGAAUGGAUAGAUCGAUGACUGGAUGGAGGGUGGGUGACUGUAUAGGCAGCUCUUGCGGUCGCACUAGUGUGGAAUUCUCGGGUGUCAAGG
B8: ENSMUSG00000061578.1493|Ksr2 (ssRNA)
RNA: GGGAGUUCUACAGUCCGACGAUCGCUUCGAUAUCCGCAUGCUAUGGAUGAAUGGAUGGAUAGGUUGGUAGGUUAAUGUAUUCGUGGAUGGGUGAAUGGAUGGAUGGAUAGAUAGAUGGGAAGGUGGAUGGACAGAUGGAUGGAUGGAUAGAUAGAUGGACAGGUGGUUGGUGGAUAAAUGAGUGAAUGAUUAUGUUGAUAGAUAUGUGGGUAGGCUGAAUGGGUGAAUGGAUAGAUCGAUGACUGGAUGGAGGGUGGGUGACUGUAUAGGCAGGUGGGUAGGUAGCUGGAUGGGUGGGCGUAUCUCUUGCGGUCGCACUAGUGUGGAAUUCUCGGGUGUCAAGG
B9: ENSMUSG00000061578.1494|Ksr2 (ssRNA)
RNA: GGGAGUUCUACAGUCCGACGAUCGCUUCGAUAUCCGCAUGCUAAAUGGAUGGAUAGGUUGGUAGGUUAAUGUAUUCGUGGAUGGGUGAAUGGAUGGAUGGAUAGAUAGAUGGGAAGGUGGAUGGACAGAUGGAUGGAUGGAUAGAUAGAUGGACAGGUGGUUGGUGGAUAAAUGAGUGAAUGAUUAUGUUGAUAGAUAUGUGGGUAGGCUGAAUGGGUGAAUGGAUAGAUCGAUGACUGGAUGGAGGGUGGGUGACUGUAUAGGCAGGUGGGUAGGUAGCUGGAUGGGUGGGCGUAUAGAAAGCUCUUGCGGUCGCACUAGUGUGGAAUUCUCGGGUGUCAAGG

In all, about 9,900 sequences were measured (“r (bound/input frequency ratio)”: median about 0.7, highest 2% from about 6.5 on). The sample holds the highest values, similar sequences and a random draw of the others, so the mix is not that of the screen.

For the experiment, the target named is TDP-43 (Homo sapiens, UniProt Q13148 1-414). As to the kind of experiment: RNA Bind-n-Seq with designed 260-mer pool; 25 mM Tris-HCl, 150 mM KCl, 3 mM MgCl2, BSA (printed 500 mg/mL), 20 units/mL SUPERase IN; pH not stated; 500 nM RNA pool, 1 h, 4 C; TDP-43 5, 50, 500 nM; high values mean tight binding. The following applies: protein: recombinant; tags: SBP (GST cleaved off with PreScission; pGEX-GST-SBP). The gist of the method: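 An in vitro-transcribed pool of 260-nt 3′ UTR oligos (500 nM) was incubated for 1 h at 4 °C with recombinant SBP-tagged TDP-43 at 5, 50 or 500 nM held on streptavidin beads. The buffer contained 25 mM Tris-HCl, 150 mM KCl, 3 mM MgCl2, BSA and SUPERase IN. Biotin-eluted bound RNA was sequenced, and binding, R, is each oligo's normalized read abundance in the bound sample over that in input.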
Chain of TDP-43 (Q13148 whole entry): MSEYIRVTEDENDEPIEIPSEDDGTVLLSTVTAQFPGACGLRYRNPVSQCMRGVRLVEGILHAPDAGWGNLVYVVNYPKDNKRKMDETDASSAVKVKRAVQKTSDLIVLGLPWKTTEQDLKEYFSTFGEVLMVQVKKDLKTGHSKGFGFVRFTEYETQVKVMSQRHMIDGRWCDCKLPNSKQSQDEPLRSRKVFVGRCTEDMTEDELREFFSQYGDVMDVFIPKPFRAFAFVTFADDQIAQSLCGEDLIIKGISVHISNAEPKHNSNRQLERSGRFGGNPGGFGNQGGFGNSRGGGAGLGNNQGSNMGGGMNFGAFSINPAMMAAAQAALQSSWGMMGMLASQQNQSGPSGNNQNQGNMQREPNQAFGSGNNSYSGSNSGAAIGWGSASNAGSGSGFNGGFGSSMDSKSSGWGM
In the case of B1, the binding signal was 0.123 R (bound/input frequency ratio).
To B2 belongs 0.326 R (bound/input frequency ratio); to B3, 1.88 R (bound/input frequency ratio); to B4, 11.2 R (bound/input frequency ratio).
To B5 belongs 7.07 R (bound/input frequency ratio); to B6, 5.83 R (bound/input frequency ratio).
Take B7: the binding signal was 5.5 R (bound/input frequency ratio).
Turning to B8, the binding signal was 4.33 R (bound/input frequency ratio).
For B9, the binding signal is 5.89 R (bound/input frequency ratio).
